# Assays:
# Assay in all cases: DAPPL (digital affinity profiling via proximity ligation, sequencing); 10 mM Tris-HCl pH 7.5, 50 mM NaCl, 1 mM DTT, 4% glycerol, room temperature, 30 min; GST-TFs on glutathione beads, 16-mer random dsDNA library, 0.1% formaldehyde crosslink after washing; high values mean tight binding
# [1] = molecular target: T1, FLI1 (Homo sapiens, UniProt Q01543 1-452); conditions: protein: recombinant; tags: N-terminal GST; dsDNA, one strand shown
# T1 sequence: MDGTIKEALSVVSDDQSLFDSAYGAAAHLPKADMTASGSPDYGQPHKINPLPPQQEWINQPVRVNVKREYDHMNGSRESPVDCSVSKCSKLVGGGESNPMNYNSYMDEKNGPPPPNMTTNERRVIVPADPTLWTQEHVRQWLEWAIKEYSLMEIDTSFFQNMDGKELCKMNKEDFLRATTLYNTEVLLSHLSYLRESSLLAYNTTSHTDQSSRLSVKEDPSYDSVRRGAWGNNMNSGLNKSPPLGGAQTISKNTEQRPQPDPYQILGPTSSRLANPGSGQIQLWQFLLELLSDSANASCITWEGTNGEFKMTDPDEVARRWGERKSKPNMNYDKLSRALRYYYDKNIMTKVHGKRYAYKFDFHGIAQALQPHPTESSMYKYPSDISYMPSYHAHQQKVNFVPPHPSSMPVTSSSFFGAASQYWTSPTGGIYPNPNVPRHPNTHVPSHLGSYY
# Procedure, shortened: (§1)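 GST fusions of human transcription factors were expressed in yeast and captured with glutathione beads. Once given DNA barcodes and pooled alongside a tag-only sample, they were incubated for 30 min at room temperature with 200 nmole of a random double-stranded 16-mer DNA library in Tris/NaCl/DTT/glycerol buffer, then washed, crosslinked (0.1% formaldehyde), proximity-ligated, PCR-amplified and sequenced on an Illumina NextSeq500. The binding signal of each hexamer is its read frequency for a factor divided by its frequency for the tag-only sample.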
# [2] = molecular target: T2, ELK1 (Homo sapiens, UniProt P19419 1-428); conditions: protein: recombinant; tags: N-terminal GST; dsDNA, one strand shown
# T2 sequence: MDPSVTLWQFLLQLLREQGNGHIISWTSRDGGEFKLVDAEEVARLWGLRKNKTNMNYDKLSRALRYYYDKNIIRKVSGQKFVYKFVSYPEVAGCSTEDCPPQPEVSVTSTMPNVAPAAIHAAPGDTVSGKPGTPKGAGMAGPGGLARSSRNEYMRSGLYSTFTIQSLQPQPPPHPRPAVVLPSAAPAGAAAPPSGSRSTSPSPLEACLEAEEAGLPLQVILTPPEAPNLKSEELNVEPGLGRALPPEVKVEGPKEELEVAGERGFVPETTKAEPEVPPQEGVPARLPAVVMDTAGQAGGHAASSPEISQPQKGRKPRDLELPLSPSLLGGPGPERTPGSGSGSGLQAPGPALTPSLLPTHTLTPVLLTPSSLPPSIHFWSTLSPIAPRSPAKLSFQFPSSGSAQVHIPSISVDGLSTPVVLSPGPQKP
# Procedure, shortened: as §1
# [3] = molecular target: T3, GABPA (Homo sapiens, UniProt Q06546 1-454); conditions: protein: recombinant; tags: N-terminal GST; dsDNA, one strand shown
# T3 sequence: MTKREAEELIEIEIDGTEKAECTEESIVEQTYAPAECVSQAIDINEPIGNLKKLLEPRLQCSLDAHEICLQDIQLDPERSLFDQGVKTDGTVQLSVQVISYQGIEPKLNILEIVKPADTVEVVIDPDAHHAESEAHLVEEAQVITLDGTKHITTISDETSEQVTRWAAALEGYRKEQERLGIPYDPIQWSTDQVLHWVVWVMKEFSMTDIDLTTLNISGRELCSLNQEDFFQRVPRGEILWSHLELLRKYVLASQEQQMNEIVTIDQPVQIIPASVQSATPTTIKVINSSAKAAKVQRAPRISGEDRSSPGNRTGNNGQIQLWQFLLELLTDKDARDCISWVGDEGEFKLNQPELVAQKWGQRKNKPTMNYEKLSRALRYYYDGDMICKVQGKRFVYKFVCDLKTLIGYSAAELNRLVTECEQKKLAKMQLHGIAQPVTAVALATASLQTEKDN
# Procedure, shortened: as §1
# [4] = molecular target: T4, ERG (Homo sapiens, UniProt P11308 1-479); conditions: protein: recombinant; tags: N-terminal GST; dsDNA, one strand shown
# T4 sequence: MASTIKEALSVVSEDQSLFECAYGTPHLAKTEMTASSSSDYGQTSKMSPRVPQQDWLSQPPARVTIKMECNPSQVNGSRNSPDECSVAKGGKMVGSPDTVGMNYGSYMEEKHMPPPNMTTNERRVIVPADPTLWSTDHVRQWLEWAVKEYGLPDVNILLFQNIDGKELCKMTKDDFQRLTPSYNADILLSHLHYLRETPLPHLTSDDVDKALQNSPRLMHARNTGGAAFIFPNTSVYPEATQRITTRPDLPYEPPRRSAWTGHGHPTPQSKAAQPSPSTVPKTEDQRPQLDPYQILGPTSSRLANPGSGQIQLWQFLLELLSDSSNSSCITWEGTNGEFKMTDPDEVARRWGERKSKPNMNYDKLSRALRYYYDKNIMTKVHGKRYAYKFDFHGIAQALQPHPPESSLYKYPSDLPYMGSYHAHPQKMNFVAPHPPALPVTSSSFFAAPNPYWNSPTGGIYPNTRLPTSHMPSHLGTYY
# Procedure, shortened: as §1
# [5] = molecular target: ELF1 (Homo sapiens, UniProt P32519 1-619); conditions: protein: recombinant; tags: N-terminal GST; dsDNA, one strand shown
# Procedure, shortened: as §1
# [6] = molecular target: T5, EHF (Homo sapiens, UniProt Q9NZC4 1-300); conditions: protein: recombinant; tags: N-terminal GST; dsDNA, one strand shown
# T5 sequence: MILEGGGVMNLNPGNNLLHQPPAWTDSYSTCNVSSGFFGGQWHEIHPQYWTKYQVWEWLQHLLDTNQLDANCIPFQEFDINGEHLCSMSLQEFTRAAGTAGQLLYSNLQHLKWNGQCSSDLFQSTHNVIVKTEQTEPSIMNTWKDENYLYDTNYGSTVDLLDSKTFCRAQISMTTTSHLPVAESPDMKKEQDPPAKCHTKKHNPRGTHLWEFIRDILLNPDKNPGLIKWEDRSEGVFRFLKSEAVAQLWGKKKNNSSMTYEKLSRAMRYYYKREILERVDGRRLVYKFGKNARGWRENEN
# Procedure, shortened: as §1
# [7] = molecular target: SPI1 (Homo sapiens, UniProt P17947 1-270); conditions: protein: recombinant; tags: N-terminal GST; dsDNA, one strand shown
# Procedure, shortened: as §1
# [8] = molecular target: SPIB (Homo sapiens, UniProt Q01892 1-262); conditions: protein: recombinant; tags: N-terminal GST; dsDNA, one strand shown
# Procedure, shortened: as §1
# [9] = molecular target: T6, ELK3 (Homo sapiens, UniProt P41970 1-407); conditions: protein: recombinant; tags: N-terminal GST; dsDNA, one strand shown
# T6 sequence: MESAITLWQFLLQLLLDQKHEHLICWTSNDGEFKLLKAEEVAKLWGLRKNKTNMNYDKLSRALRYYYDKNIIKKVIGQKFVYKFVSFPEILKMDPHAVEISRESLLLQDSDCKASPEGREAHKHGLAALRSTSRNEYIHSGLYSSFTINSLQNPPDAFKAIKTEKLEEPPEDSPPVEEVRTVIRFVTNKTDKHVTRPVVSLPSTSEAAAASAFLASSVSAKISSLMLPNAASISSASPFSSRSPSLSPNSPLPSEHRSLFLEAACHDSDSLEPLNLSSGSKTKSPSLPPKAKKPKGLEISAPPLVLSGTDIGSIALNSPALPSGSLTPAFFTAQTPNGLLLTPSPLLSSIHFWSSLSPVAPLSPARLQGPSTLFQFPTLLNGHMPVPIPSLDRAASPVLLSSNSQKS
# Procedure, shortened: as §1
# [10] = molecular target: T7, FEV (Homo sapiens, UniProt Q99581 1-238); conditions: protein: recombinant; tags: N-terminal GST; dsDNA, one strand shown
# T7 sequence: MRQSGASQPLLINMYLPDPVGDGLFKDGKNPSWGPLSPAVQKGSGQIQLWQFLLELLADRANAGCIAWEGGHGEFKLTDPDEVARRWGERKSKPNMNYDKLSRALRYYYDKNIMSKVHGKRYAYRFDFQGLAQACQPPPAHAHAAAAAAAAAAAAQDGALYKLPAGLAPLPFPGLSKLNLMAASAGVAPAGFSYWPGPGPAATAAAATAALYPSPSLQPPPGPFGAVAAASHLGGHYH
# Procedure, shortened: as §1
# [11] = molecular target: ETV5 (Homo sapiens, UniProt P41161 1-510); conditions: protein: recombinant; tags: N-terminal GST; dsDNA, one strand shown
# Procedure, shortened: as §1
# [12] = molecular target: HSF1 (Homo sapiens, UniProt Q00613 1-529); conditions: protein: recombinant; tags: N-terminal GST; chain copies: 3; dsDNA, one strand shown
# Procedure, shortened: as §1
# [13] = molecular target: T8, SPIC (Homo sapiens, UniProt Q8N5J4 1-248); conditions: protein: recombinant; tags: N-terminal GST; dsDNA, one strand shown
# T8 sequence: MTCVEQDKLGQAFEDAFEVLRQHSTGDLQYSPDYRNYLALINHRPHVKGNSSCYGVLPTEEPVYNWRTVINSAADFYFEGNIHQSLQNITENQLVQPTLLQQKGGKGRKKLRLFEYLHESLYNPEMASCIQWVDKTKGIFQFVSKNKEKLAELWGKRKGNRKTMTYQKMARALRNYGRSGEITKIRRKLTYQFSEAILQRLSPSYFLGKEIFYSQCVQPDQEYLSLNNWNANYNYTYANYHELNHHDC
# Procedure, shortened: as §1
# [14] = molecular target: ELF4 (Homo sapiens, UniProt Q99607 1-663); conditions: protein: recombinant; tags: N-terminal GST; dsDNA, one strand shown
# Procedure, shortened: as §1
# [15] = molecular target: T9, ELK4 (Homo sapiens, UniProt P28324-2 1-405); conditions: protein: recombinant; tags: N-terminal GST; dsDNA, one strand shown
# T9 sequence: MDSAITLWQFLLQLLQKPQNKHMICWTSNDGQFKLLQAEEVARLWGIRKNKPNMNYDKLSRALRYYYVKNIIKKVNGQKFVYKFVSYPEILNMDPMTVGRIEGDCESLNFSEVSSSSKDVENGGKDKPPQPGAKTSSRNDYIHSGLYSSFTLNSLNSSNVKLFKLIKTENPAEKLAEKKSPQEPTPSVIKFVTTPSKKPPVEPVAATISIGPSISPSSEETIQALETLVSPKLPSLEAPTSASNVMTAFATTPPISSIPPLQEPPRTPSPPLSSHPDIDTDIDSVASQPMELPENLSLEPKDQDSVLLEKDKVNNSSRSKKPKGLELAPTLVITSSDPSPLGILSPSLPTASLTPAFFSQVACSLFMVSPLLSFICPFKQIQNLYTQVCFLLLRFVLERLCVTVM
# Procedure, shortened: as §1
# [16] = molecular target: T10, ETV2 (Homo sapiens, UniProt O00321 1-342); conditions: protein: recombinant; tags: N-terminal GST; dsDNA, one strand shown
# T10 sequence: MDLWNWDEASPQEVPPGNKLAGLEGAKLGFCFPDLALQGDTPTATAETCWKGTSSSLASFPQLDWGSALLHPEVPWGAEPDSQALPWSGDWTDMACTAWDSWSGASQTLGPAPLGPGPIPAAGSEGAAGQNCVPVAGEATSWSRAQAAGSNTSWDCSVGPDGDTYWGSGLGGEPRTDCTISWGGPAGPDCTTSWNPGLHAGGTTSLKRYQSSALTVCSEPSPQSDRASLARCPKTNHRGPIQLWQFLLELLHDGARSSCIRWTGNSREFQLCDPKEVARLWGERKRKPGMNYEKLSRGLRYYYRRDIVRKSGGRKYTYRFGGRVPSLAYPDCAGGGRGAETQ
# Procedure, shortened: as §1
# [17] = molecular target: T11, ELF3 (Homo sapiens, UniProt P78545 1-371); conditions: protein: recombinant; tags: N-terminal GST; dsDNA, one strand shown
# T11 sequence: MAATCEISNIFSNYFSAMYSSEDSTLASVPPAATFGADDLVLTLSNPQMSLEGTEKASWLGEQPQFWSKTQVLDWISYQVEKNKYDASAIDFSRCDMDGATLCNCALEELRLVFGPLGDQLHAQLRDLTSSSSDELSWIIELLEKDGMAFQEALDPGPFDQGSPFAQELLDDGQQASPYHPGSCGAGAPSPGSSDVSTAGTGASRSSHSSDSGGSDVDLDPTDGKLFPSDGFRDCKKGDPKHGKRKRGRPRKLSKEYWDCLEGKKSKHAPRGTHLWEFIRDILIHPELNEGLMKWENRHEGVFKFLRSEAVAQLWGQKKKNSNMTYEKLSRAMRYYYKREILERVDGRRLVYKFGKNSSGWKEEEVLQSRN
# Procedure, shortened: as §1
# [18] = molecular target: CRX (Homo sapiens, UniProt O43186 1-299); conditions: protein: recombinant; tags: N-terminal GST; dsDNA, one strand shown
# Procedure, shortened: as §1
# [19] = molecular target: ETV1 (Homo sapiens, UniProt P50549 1-477); conditions: protein: recombinant; tags: N-terminal GST; dsDNA, one strand shown
# Procedure, shortened: as §1
# Chain of HSF1 (Q00613 whole entry): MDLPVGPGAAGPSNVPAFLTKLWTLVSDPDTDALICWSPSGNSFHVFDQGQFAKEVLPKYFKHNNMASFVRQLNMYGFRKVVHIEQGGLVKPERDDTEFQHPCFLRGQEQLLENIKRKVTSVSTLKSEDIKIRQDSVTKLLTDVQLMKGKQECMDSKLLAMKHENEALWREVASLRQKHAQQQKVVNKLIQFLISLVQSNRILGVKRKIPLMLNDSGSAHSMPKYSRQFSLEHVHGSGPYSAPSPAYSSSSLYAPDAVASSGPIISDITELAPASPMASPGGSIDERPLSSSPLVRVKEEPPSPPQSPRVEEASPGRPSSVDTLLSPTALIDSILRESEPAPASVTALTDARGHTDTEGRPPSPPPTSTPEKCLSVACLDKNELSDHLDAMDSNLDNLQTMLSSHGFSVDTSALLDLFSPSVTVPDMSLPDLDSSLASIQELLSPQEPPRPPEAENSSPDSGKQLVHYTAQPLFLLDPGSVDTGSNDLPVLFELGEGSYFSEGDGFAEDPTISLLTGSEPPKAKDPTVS
# Chain of CRX (O43186 whole entry): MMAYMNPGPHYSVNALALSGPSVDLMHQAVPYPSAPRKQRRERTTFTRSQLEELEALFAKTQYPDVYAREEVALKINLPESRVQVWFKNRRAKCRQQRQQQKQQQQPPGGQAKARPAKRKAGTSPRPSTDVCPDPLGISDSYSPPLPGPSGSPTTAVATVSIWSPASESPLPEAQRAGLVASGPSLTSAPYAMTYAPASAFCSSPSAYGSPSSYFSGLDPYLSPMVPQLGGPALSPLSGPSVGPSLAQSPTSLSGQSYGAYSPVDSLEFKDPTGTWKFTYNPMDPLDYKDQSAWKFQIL
# Chain of ELF4 (Q99607 whole entry): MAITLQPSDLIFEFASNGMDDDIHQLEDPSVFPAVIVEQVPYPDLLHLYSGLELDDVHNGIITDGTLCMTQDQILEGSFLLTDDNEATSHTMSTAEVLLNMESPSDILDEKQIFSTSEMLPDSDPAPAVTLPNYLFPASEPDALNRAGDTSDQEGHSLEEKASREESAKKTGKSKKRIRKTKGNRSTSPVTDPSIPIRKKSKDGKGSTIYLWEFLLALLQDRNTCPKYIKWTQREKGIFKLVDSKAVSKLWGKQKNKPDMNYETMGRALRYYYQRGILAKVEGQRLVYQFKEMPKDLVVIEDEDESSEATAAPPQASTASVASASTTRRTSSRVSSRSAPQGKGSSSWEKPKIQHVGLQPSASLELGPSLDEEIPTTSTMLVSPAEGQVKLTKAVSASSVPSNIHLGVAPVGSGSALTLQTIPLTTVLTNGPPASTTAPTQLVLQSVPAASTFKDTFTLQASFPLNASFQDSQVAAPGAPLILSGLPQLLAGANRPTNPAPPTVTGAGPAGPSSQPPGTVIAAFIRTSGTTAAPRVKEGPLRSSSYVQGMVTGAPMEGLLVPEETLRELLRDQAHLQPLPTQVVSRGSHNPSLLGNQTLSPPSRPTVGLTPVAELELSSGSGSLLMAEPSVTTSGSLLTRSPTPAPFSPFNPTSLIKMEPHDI
# Chain of ETV1 (P50549 whole entry): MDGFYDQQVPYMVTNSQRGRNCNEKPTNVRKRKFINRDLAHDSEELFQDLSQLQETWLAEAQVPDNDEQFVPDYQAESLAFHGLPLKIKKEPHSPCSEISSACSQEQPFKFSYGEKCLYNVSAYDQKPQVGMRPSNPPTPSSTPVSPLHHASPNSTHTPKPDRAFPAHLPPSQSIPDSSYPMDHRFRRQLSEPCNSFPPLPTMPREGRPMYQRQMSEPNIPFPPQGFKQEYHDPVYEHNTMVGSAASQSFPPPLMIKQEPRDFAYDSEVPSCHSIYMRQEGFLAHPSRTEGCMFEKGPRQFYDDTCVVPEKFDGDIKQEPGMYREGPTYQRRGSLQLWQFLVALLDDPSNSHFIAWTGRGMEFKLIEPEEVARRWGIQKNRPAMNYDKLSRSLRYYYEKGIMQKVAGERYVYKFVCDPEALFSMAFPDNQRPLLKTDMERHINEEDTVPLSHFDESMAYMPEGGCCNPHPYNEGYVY
# Chain of ELF1 (P32519 whole entry): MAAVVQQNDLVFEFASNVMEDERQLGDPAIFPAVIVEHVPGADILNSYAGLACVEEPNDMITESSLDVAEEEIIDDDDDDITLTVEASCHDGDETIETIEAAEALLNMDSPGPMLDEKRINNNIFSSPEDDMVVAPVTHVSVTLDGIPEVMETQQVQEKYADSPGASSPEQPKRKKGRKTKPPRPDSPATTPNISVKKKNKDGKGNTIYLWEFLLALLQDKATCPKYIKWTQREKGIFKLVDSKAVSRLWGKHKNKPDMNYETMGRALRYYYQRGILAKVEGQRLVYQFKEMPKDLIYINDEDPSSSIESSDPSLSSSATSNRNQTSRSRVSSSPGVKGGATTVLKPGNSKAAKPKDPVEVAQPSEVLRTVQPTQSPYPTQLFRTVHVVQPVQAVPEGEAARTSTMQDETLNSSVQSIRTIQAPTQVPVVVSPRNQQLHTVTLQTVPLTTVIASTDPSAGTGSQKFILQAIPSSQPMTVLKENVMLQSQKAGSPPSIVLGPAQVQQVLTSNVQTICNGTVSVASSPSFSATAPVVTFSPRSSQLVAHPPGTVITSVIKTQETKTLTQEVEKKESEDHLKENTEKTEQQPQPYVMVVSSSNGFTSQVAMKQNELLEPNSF
# Chain of ETV5 (P41161 whole entry): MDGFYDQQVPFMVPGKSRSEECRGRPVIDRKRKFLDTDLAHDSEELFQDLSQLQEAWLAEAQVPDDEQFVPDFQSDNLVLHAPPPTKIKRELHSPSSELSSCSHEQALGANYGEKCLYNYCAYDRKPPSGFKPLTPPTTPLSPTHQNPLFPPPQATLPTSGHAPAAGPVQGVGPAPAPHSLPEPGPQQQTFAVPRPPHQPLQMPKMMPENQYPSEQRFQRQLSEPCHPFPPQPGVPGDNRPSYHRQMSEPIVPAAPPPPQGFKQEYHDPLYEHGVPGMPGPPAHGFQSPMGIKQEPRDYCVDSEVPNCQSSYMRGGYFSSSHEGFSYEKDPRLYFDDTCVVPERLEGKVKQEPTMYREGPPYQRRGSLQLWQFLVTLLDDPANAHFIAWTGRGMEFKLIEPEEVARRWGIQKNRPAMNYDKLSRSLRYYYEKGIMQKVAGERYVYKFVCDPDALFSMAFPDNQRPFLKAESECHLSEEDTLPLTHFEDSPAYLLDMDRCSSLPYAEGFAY
# Chain of SPIB (Q01892 whole entry): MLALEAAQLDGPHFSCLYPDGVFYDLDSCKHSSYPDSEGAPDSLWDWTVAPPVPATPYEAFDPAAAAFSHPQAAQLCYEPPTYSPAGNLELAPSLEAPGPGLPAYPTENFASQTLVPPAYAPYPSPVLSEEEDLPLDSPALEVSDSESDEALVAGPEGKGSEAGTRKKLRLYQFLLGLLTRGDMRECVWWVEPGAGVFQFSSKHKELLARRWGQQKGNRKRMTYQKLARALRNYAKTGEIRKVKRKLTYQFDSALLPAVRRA
sequence,measurement,setting,value
TAGCTT,binding signal,[1],"1.18 fold enrichment (6-mer frequency, TF over GST control)"
same,binding signal,[2],"1.26 fold enrichment (6-mer frequency, TF over GST control)"
same,binding signal,[3],"1.31 fold enrichment (6-mer frequency, TF over GST control)"
same,binding signal,[4],"1.17 fold enrichment (6-mer frequency, TF over GST control)"
same,binding signal,[5],"1.21 fold enrichment (6-mer frequency, TF over GST control)"
same,binding signal,[6],"1.21 fold enrichment (6-mer frequency, TF over GST control)"
same,binding signal,[7],"1.25 fold enrichment (6-mer frequency, TF over GST control)"
same,binding signal,[8],"1.29 fold enrichment (6-mer frequency, TF over GST control)"
same,binding signal,[9],"1.31 fold enrichment (6-mer frequency, TF over GST control)"
same,binding signal,[10],"1.2 fold enrichment (6-mer frequency, TF over GST control)"
same,binding signal,[11],"1.31 fold enrichment (6-mer frequency, TF over GST control)"
same,binding signal,[12],"1.4 fold enrichment (6-mer frequency, TF over GST control)"
same,binding signal,[13],"1.28 fold enrichment (6-mer frequency, TF over GST control)"
same,binding signal,[14],"1.1 fold enrichment (6-mer frequency, TF over GST control)"
same,binding signal,[15],"1.21 fold enrichment (6-mer frequency, TF over GST control)"
same,binding signal,[16],"1.15 fold enrichment (6-mer frequency, TF over GST control)"
same,binding signal,[17],"1.33 fold enrichment (6-mer frequency, TF over GST control)"
same,binding signal,[18],"1.83 fold enrichment (6-mer frequency, TF over GST control)"
same,binding signal,[19],"1.2 fold enrichment (6-mer frequency, TF over GST control)"
